# The whole screen tested about 310,000 compounds, of which about 2,200 (0.71%) showed an effect of 50% or more. The effect is printed as a negative number. The sample holds strong results, similar compounds and a random draw of the others, so the mix is not that of the screen.
# Biological target: human ether-à-go-go-related gene (hERG) potassium channel (human, UniProt Q12809)
# Experiment: primary screen, population patch clamp on CHO cells stably expressing hERG; higher = less effect of the substance
# Sequence of human ether-à-go-go-related gene (hERG) potassium channel (Q12809 whole entry, looked up): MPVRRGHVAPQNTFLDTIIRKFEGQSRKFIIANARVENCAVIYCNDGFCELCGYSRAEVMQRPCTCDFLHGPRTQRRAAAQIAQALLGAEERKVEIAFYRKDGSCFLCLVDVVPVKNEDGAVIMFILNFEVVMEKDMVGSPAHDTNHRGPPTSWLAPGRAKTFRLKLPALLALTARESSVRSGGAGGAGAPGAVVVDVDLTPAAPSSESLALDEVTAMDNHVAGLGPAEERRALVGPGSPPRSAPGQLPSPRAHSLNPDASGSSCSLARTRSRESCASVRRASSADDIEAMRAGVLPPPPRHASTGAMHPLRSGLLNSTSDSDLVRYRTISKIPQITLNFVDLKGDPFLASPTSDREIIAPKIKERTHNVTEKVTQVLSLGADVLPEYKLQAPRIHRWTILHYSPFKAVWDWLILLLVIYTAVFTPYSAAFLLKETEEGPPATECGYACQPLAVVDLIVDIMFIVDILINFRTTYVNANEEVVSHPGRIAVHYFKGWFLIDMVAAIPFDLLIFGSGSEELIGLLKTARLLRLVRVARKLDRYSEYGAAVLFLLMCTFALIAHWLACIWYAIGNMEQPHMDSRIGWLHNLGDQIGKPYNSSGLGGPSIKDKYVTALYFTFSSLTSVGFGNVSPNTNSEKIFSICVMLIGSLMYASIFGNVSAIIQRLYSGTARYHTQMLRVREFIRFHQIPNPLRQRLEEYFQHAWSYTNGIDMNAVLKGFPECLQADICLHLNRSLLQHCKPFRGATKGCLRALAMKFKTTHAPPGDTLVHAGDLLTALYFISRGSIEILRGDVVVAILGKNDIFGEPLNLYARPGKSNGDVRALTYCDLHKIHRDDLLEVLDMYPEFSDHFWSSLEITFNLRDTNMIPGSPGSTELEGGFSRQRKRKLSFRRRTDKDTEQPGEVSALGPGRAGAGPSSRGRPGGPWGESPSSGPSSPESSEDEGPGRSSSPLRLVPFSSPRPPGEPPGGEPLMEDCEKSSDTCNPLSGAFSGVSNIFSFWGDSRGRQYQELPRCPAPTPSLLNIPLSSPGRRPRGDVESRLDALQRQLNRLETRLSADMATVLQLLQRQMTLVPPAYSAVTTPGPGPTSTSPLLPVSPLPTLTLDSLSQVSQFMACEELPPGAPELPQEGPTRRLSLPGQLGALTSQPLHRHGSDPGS
row,Structure (SMILES),"hERG current change (%, negative = inhibition) at 1uM [%]"
1,Cc1nonc1OCCN1CCN(c2ccc([N+](=O)[O-])cc2)CC1,-100
2,c1ccc(CSc2ccc3nnc(-c4ccccn4)n3n2)cc1,-26.6
3,CCOC(=O)c1ccc(NC(=S)N(Cc2cccnc2)Cc2ccco2)cc1,7.3
4,CCCN(CCC)CCNC(=O)C1CC(=O)N(c2ccc(OC)cc2)C1c1ccc(OC)cc1 (centres unmarked),-18.1
5,CCC(c1nnnn1CCc1ccccc1)N1CCN(c2ccc(OC)cc2)CC1 (centres unmarked),14.5
6,Cc1ccc(C(=O)N/C(=C/c2cccs2)C(=O)N2CCCCC2)cc1,10.6
7,COc1ccc2[nH]c3c(NCCCOC(C)C)ncnc3c2c1,22.8
8,CC(C)=CCc1c(O)cc2c(c1O)C(=O)CC(c1ccccc1)O2 (centres unmarked),12.9
9,COCC(C)N1CCC(n2nccc2NC(=O)c2ccccc2Cl)CC1 (centres unmarked),-1.49
10,COc1cccc(CN2CC(C(=O)N3CCN(c4ccc(Cl)cc4)CC3)CCC2=O)c1 (centres unmarked),-53.3
11,C/C(=N\NC(=O)c1ccc(Cl)cc1)c1ccccn1,8.17
12,CCCC(C)C(=O)OCC(=O)Nc1c(Br)cc(C)cc1Br (centres unmarked),9.86
13,COc1ccc(CCNC(=O)c2cc3c(=O)n4ccccc4nc3n(C3CCCCC3)c2=N)cc1OC,-61.9
14,CCOc1ccc(-c2cc(C(=O)O)c3ccccc3n2)cc1,7.66
15,CCOC(=O)c1cnc2ccccc2c1NCCc1ccc(OC)c(OC)c1,-72
16,O=C(CNC(=O)/C(=C\c1ccccc1)NC(=O)c1ccc(Br)cc1)OCc1ccccc1,-68.1
17,CC(C)(C)CC(=O)OCC(=O)Nc1cc(C(C)(C)C)nn1-c1ccccc1,-12.9
18,CC(c1ccco1)N(C(=O)COc1ccccc1[N+](=O)[O-])c1ccccn1 (centres unmarked),0.845
19,O=C(Nc1cccc(NC(=O)c2ccc(Cl)cc2)n1)c1ccc(Cl)cc1,14.3
20,CSC1=N/C(=C\c2ccccc2Cl)C(=O)N1N(C)C,1.86
21,COc1ccccc1N1CCN(C(=O)CSc2nc3ccccc3nc2N2CCCCC2)CC1,16.5
22,COc1cc2c(cc1OC)CN(c1nc(CN3CCOCC3)nc3sc4c(c13)CCCC4)CC2,-54

row,Structure (SMILES),"hERG current change (%, negative = inhibition) at 1uM [%]"
1,CC(=O)N1CCN(C(=S)NC(=O)c2ccc(S(=O)(=O)N3CCOCC3)cc2)CC1,13.2
2,CN(C)CCCN(C(=O)c1ccc2c(c1)OCCO2)c1nc2ccc(Cl)cc2s1.Cl,-3.81
3,O=C(CN1CCCCC1)Nc1cc(Cl)ccc1Cl,-0.089
4,Cc1noc(C)c1CSCC(=O)N1CCN(c2ccc(F)cc2)CC1,-17.9
5,CCC(=O)Nc1nnc(-c2ccco2)o1,2.56
6,c1ccc(Cn2c3ccccc3c3nnc(SCCN4CCCCC4)nc32)cc1,-6.31
7,CCN1CCN(c2ncnc3scc(-c4ccc(C)cc4)c23)CC1,3.26
8,COc1ccc(C(=O)N2CCC(C(=O)c3ccc(F)cc3)CC2)cc1,-66.1
9,COC(=O)C1=C(C(=O)OC)SC2(S1)C(C(=O)OC)=C(C(=O)OC)SC1=C2c2cc(C)cc(C)c2NC1(C)C,19.8
10,Cc1ccc(-n2ccnc(SCC(=O)NC3CCCCC3)c2=O)cc1F,14.5
11,CCN(CCn1cccn1)C(=O)c1cc(COc2ccc(F)c(F)c2)on1,-27.1
12,C=CCn1c(SCC(=O)N2CCN(C(=O)c3ccco3)CC2)nc2sc(CC)cc2c1=O,-85.6
13,COc1ccc(CCNC(=O)C(C)n2nc(C)n3c(cc4occc43)c2=O)cc1OC (centres unmarked),12.2
14,O=C1NC(Cc2ccccc2)C(=O)N1CC(=O)N1CCCc2ccccc21 (centres unmarked),5.14
15,CCCCc1nn(-c2cc(Cl)ccc2OC)c2c1C(=O)CCC2,12.2
16,CC(C)=CCN1CCN(Cc2cccn2-c2nccs2)CC1CCO (centres unmarked),-1.62
17,Cn1cc(S(=O)(=O)N2CCC(C(N)=O)CC2)c(=O)n(C)c1=O,11
18,CS(=O)(=O)N(CC(=O)Nc1cccc(F)c1)Cc1ccccc1,20.1
19,CN(C)CCCNC(=O)/C(=C/c1ccc(-c2ccc([N+](=O)[O-])cc2)o1)NC(=O)c1ccccc1,-52.5
20,CCc1c(C)c2c(C)[nH]nc2oc1=O,10.5
21,Cc1ccc(C(=O)c2coc3ccc(O)c(CN4CCN(C)CC4)c23)cc1,-25.5
22,Cc1ccc(-n2cccn2)c(CN2CCCC(C(=O)c3ccc4c(c3)OCO4)C2)c1 (centres unmarked),-83.5

row,Structure (SMILES),"hERG current change (%, negative = inhibition) at 1uM [%]"
1,O=C1NN=COc2ccccc21,4.08
2,Brc1cccc(CNc2nc3ccccc3n2CCN2CCCCC2)c1,-0.507
3,c1ccc(CCCN2CCOCC2)cc1,22.1
4,CC1N(C(=O)N2CCOCC2)CCN1S(=O)(=O)c1ccc(Cl)cc1 (centres unmarked),4
5,CCn1ncc(CN2CCC(Oc3cc(C(=O)NC4CC4)ccc3OC)CC2)c1C,1.05
6,Cc1ccc(S(=O)(=O)Nc2ccc3c(c2)nc(CCN2CCOCC2)n3C)cc1,6.29
7,Cc1c(C(=O)N2CCN(c3ccc([N+](=O)[O-])cc3)CC2)oc2ccccc12,-12.9
8,CSc1nnc2c3ccccc3n(Cc3ccccc3)c2n1,19.2
9,Cc1ccc(NC(=O)/C(C#N)=C/c2ccc(C)s2)c(C)c1,14.2
10,Cc1ccc(Nc2nc(N)nc(CN3CCN(Cc4ccccc4)CC3)n2)cc1Cl,-24.5
11,CCCCCCNC(=O)CC(NS(=O)(=O)c1ccc(NC(C)=O)cc1)C(C)C (centres unmarked),-0.978
12,NC(=O)C1CCN(CC(=O)Nc2cc(S(=O)(=O)N3CCOCC3)ccc2N2CCCC2)CC1,-1.18
13,CC(NC(=O)c1ccccc1Cl)c1ccc(-n2ccnc2)cc1 (centres unmarked),-1.53
14,CSCCC(NC(=O)c1ccc(Cl)cc1)C(=O)OCC(=O)Nc1ccc(C#N)cc1 (centres unmarked),-1.39
15,C=CCn1c(SCC(=O)N2CCCC2=O)nc2sc(CC)cc2c1=O,-20
16,COc1ccc(C(C)=O)cc1COC(=O)c1cnc(C)cn1,17.6
17,COc1ccc(C(=O)C2CCCN(Cc3cccc(C)n3)C2)c(OC)c1 (centres unmarked),-58.3
18,CCn1c(/C=C/N(C)c2ccccc2)[n+](CC)c2ccc(Cl)cc21.[I-],-7.59
19,O=c1nc(-c2ccccc2)n(-c2ccccc2)c2ncccc12,10.8
20,O=C(CN1CCN(c2ccc(Cl)cc2)CC1)Nc1ccc(F)cc1,-28.1
21,CC(CCc1ccccc1)NC(=O)COC(=O)c1ccc([N+](=O)[O-])cc1 (centres unmarked),5.37
22,O=C(Nc1c(C(=O)N2CCN(c3ccccn3)CC2)oc2ccccc12)c1cccc([N+](=O)[O-])c1,7.86

row,Structure (SMILES),"hERG current change (%, negative = inhibition) at 1uM [%]"
1,CN1CCN(C(=O)c2ccc3c(Cl)c4c(nc3c2)CCCC4)CC1,-0.735
2,COc1ccc(CNC(=O)C2(CC3CC(c4ccccc4)=NO3)CCN(C(=O)C3CCCC3)CC2)cc1 (centres unmarked),-67.1
3,CCN1CCCC1Cn1cnc2c([nH]c3ccc(OC)cc32)c1=O (centres unmarked),-58.5
4,O=c1c(=Nc2ccccc2O)c(=O)c2ccccc12,17.3
5,CN(C)C=NC(=O)/C(C#N)=C1\CCc2ccccc2N1,0.195
6,N#Cc1ccccc1S(=O)(=O)N1CCC(C(=O)NCc2ccccc2CN2CCCC2)CC1,-45.7
7,CCOc1cccc(CNc2ccc(O)cc2)c1OCc1ccc(Cl)cc1Cl,10.8
8,CCOC(=O)c1c(NC(=O)CN2CCCCC2)sc2c1CCN(C(=O)OCC)C2,2.11
9,COc1cc(NC(=O)CCN2CCN(C/C=C/c3ccccc3)CC2)cc(OC)c1,-36.8
10,Cc1ccc(C)c(-n2c(-c3cccnc3)n[nH]c2=S)c1,18.2
11,CCOC(=O)N1CCN(C(=O)Nc2ccc3nc(C)c(C)nc3c2)CC1,4.44
12,CNC(=O)CN(c1cc(C)ccc1C)S(C)(=O)=O,2.83
13,O=c1[nH]ncn1-c1ccccc1C(F)(F)F,10.3
14,Cl.O=C(NCCN1CCCC1)c1ccc(Br)cc1,3.38
15,O=C(N/N=C/c1cc(Br)cs1)c1ccc2c(c1)OCCO2,9.48
16,COc1ccc(-n2c(-c3ccc(Cl)cc3)c[n+]3c2CCc2ccccc2-3)cc1.[Br-],-70.3
17,COc1cc(Br)c(C(=O)c2nccc3cc(OC)c(OC)cc23)cc1OC,10.6
18,Cc1onc(-c2ccccc2)c1C(=O)OCc1nnc(-c2ccccc2)o1,5.73
19,COc1cccc(OC)c1OCCCCN1CCC(Cc2ccccc2)CC1.O=C(O)C(=O)O,-78.6
20,CC(C)OCCCNC(=O)COc1ccc2oc3c(c2c1)CCCC3,11.1

# From article PMC4336329 (PLoS ONE, 2015)
